Among all 1,100 compounds or so, about 860 (78%) were called active. About 19% were inconclusive and are not listed. The set was probably picked from earlier hits. Some of the results follow. A number with no mark means an inactive call. Calls come from the whole dose curve; as a rule, active = well fitted activation curve with a large enough effect; inconclusive = small, poorly fitted or top-dose-only effect; inactive = flat fitted curve, though single readings scatter.
Potency is the fitted concentration of half-maximal effect.

The assay in a line: qHTS of Nrf2 Activators: Hit Validation in Primary Assay. For activation: 0% is about no effect. Note: nearly all actives have a fitted effect of over 70% in size. As to conditions: Nrf2/ARE reporter cell assay; Potency: activation; series mostly up to 46.1 µM; activation: at the top concentration. The essentials: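 AREc32 cells stably carrying an ARE-driven firefly luciferase, plated overnight, then exposed 24 h at 37 °C to compounds at several concentrations. ARE activation read as luminescence with Steady-Glo after 30 min at room temperature.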
(Quantitative high-throughput screening tests each substance at several concentrations.)
Turning to `Cc1ccc([N+](=O)[O-])cc1NC(=O)c1ccc(C(C)(C)C)cc1`, the Potency is 4.61 µM (active).

Turning to `Brc1ccc(-c2nnc(-c3cccnc3)c3conc23)cc1`, the Potency was 0.517 µM (active).

For the compound `O=[N+]([O-])c1cccc(-c2cnc3ccccc3n2)c1`, the Potency was 6.51 µM (active).

As to `CS(=O)(=O)c1nc(S(=O)(=O)c2ccc(Cl)cc2)c(N2CCOCC2)s1`, the Potency was 4.11 µM (active).

Consider `O=C(Nc1nc2ccsc2c(=O)s1)c1ccco1`, for which the Potency is 1.3 µM (active).

Turning to `c1ccc(Cn2ncc3c(NCc4ccco4)ncnc32)cc1`, the Potency is 2.06 µM (active).

As for `c1ccc(N2CC3COc4ccccc4C3=N2)cc1` (centres undefined), the Potency was 2.59 µM (active).

Consider `CCCS(=O)(=O)c1nc(S(=O)(=O)c2ccc(C)cc2)c(N2CC(C)OC(C)C2)s1` (centres undefined), for which the “activation” value is 7.58%.

With `Cc1csc2nc(NC(=O)c3ccccc3)sc(=O)c12`, the Potency was 8.2 µM (active).

Turning to `Cc1cc(O)cc2c1C(=O)/C(=C/c1ccco1)O2`, the Potency was 1.84 µM (active).

In the case of `O=C(Nc1ccc2c(c1)C(=O)NC2=O)c1cccc(C(F)(F)F)c1`, the Potency was 2.06 µM (active).

Consider `COc1ccc(NC(=O)c2cc(-c3ccco3)on2)c(OC)c1`, for which the Potency is 2.31 µM (active).

Take `O=C(/C=C/c1ccco1)Nc1ccc(-c2nc3ccccc3[nH]2)cc1`: the Potency is 1.3 µM (active).

For `O=C(/C=C/c1ccc(-c2ccccc2[N+](=O)[O-])o1)c1ccccc1`, the Potency is 3.66 µM (active).

`O=C(CN1CCCCC1)Nc1nnc(-c2ccccc2)s1`: the Potency was 5.8 µM (active).

Consider `Cc1ccc(-c2cc(C(F)(F)F)c(C#N)c(SCCC#N)n2)o1`, for which the Potency is 2.59 µM (active).

With `Cc1ccc(NC(=O)c2cc(=O)c3ccccc3o2)cc1`, the Potency was 20.6 µM (active).

As for `CCCNC(=O)c1ccc(S(=O)(=O)c2ccc(OC)cc2)c([N+](=O)[O-])c1`, the Potency was 3.66 µM (active).

For `Cc1ccc(S(=O)(=O)c2nc(S(C)(=O)=O)sc2N2CCN(C)CC2)cc1`, the Potency was 5.17 µM (active).

As to `Cc1cc(Cl)cc2sc(NC(=O)c3ccco3)nc12`, the Potency was 16.4 µM (active).

As to `O=C(CCN1C(=O)c2cccc3cccc(c23)C1=O)Nc1ccon1`, the Potency was 4.61 µM (active).

On to `Cn1c(SCC(=O)N/N=C/C=C\c2ccco2)nc2ccccc21`, for which the Potency is 2.59 µM (active).

`Fc1cccc(Cc2c(-c3ccco3)nc3c4ccccc4ccn23)c1`: the Potency was 2.91 µM (active).

As for `CCOC(=O)c1ccsc1NC(=O)CCS(=O)(=O)c1ccccc1`, the Potency was 18.4 µM (active).

`N#CC(=C1C=CC(=NO)C(Cl)=C1)c1ccccc1`: the Potency was 5.17 µM (active).

In the case of `O=c1oc(CCCO)cc2ccc(C#Cc3ccsc3)cc12`, the Potency is 2.31 µM (active).

For `CC(=O)NCCNc1nc2cc(-c3cscc3C)sc2c(=O)n1C`, the Potency is 1.3 µM (active).

For `O=C(CC1S/C(=N/N=C/c2ccco2)NC1=O)Nc1ccccc1` (centres undefined), the Potency was 1.84 µM (active).

`O=C(/C=C/c1ccco1)Nc1ccccc1N1CCCCC1`: the Potency is 1.16 µM (active).

The values above are taken from PubChem BioAssay AID651593 (National Center for Advancing Translational Sciences (NCATS), 2012).
